The panel holds about 79,000 compounds, 15% with a hit somewhere; the sample as a whole holds those more often. Values without a mark were called inactive. The source made the active and inactive calls. Cut-off read from the data, not from the text of the source: active = growth inhibition above about 70%; inactive = the rest.

The results in this text go back to PubChem BioAssay (NCI).

Experiment [1] in a line: NCI Yeast Anticancer Drug Screen. Data for the rad50 strain (AID 155).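 Note: 0% = growth of vehicle-only cultures of the same strain.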 The following applies: S. cerevisiae rad50 strain growth inhibition, hits give high values. In short, it runs like this: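 Readout: growth inhibition relative to vehicle-treated cultures. Compound exposure was carried out in a genetically defined yeast strain deficient in DNA damage repair.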
Experiment [2] in a line: NCI Yeast Anticancer Drug Screen. Data for the mec2-1 strain (AID 157). The following applies: S. cerevisiae mec2-1 strain, hits give high values. Put shortly:
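Growth inhibition is read against vehicle-treated controls after compound exposure of the mec2-1 yeast strain, which is defective in DNA damage repair or cell cycle control.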

Experiment [3] in a line: NCI Yeast Anticancer Drug Screen. Data for the sgs1 mgt1 strain (AID 161).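 Note: 0% = growth of cultures given vehicle only.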 The following applies: S. cerevisiae sgs1 mgt1 strain, hits give high values. Put shortly:
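Compounds are added to genetically altered yeast, and growth is compared with cultures given vehicle alone to give percent inhibition.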

Experiment [4] is described as follows: NCI Yeast Anticancer Drug Screen. Data for the cln2 rad14 strain (AID 165).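 Note: 0% = growth equal to vehicle treated cultures.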 The following applies: S. cerevisiae cln2 rad14 strain, hits give high values. In short, it runs like this:
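Growth inhibition, relative to vehicle-treated controls, is the read-out. The test organism is a yeast strain with defined genetic alterations, cln2 rad14.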

Experiment [5] in a line: NCI Yeast Anticancer Drug Screen. Data for the bub3 strain (AID 167). The following applies: S. cerevisiae bub3 mutant strain, hits give high values. In short, it runs like this:
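Readout: yeast growth inhibition, expressed relative to vehicle-only wells. The test organism is a mutant strain from a panel with lesions in DNA repair or checkpoint genes.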

Experiment [6] in a line: NCI Yeast Anticancer Drug Screen. Data for the mlh1 rad18 strain (AID 175). The following applies: S. cerevisiae mlh1 rad18 strain growth inhibition, hits give high values. In short, it runs like this: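 Cells of a genetically altered yeast strain, deficient in DNA damage repair, were treated with compound. Their growth was then compared with that of vehicle-treated cultures to give inhibition.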

[7] abbreviates: at 5.0 µM (retest, dose inferred, filed as 0.5).
[8] abbreviates: at 50.0 µM (retest, dose inferred, filed as 5.0).

Take `CCOC(=O)C1c2[nH]c3ccccc3c2CCN1C(=O)c1ccc(OC)o1` (stereo not given): the growth inhibition in experiment [1] (setting [7]) was 0%; in experiment [1] (setting [8]) it was 71% (active); in experiment [1] (at 50.0 µM) it was 83.5% (active); in experiment [2] (setting [7]) it was -36%; in experiment [2] (setting [8]), 60%; in experiment [2] (at 50.0 µM), 79.8% (active). Further, the growth inhibition is 13% in experiment [3] (setting [7]); 80% (active) in experiment [3] (setting [8]); 82% (active) in experiment [3] (at 50.0 µM); 7% in experiment [4] (setting [7]); 81% (active) in experiment [4] (setting [8]); 67.7% in experiment [4] (at 50.0 µM). In addition, the growth inhibition in experiment [5] (setting [7]) is -17%; in experiment [5] (setting [8]), 76% (active); in experiment [5] (at 50.0 µM), 84.3% (active); in experiment [6] (setting [7]), -12%; in experiment [6] (setting [8]), 73% (active); in experiment [6] (at 50.0 µM), 83.2% (active).

For `CN(C)CC1CCCCCCCCCCCCC(CN(C)C)C1=O` (stereo not given), the growth inhibition in experiment [1] (setting [7]) is -18%; in experiment [1] (setting [8]), 42%; in experiment [1] (at 50.0 µM) it was 83.7% (active); in experiment [2] (setting [7]), -6%; in experiment [2] (setting [8]), 22%; in experiment [2] (at 50.0 µM), 77.8% (active). Besides, the growth inhibition in experiment [3] (setting [7]) is -15%; in experiment [3] (setting [8]) it was 57%; in experiment [3] (at 50.0 µM), 95.5% (active); in experiment [4] (setting [7]) it was -23%; in experiment [4] (setting [8]), 20%; in experiment [4] (at 50.0 µM), 72.2% (active). The growth inhibition in experiment [5] (setting [7]) was -15%; in experiment [5] (setting [8]), 46%; in experiment [5] (at 50.0 µM) it was 88% (active); in experiment [6] (setting [7]), -13%; in experiment [6] (setting [8]), 87% (active); in experiment [6] (at 50.0 µM) it was 39%.

With `CCCCC(=O)OC1=C(Br)C(=O)c2ccccc2C1=O`, the growth inhibition in experiment [1] (setting [7]) was 20%; in experiment [1] (setting [8]), 98% (active); in experiment [1] (at 50.0 µM), 96.3% (active); in experiment [2] (setting [7]), 24%; in experiment [2] (setting [8]), 100% (active); in experiment [2] (at 50.0 µM) it was 63%. Moreover, the growth inhibition in experiment [3] (setting [7]) was 10%; in experiment [3] (setting [8]), 96% (active); in experiment [3] (at 50.0 µM), 81.1% (active); in experiment [4] (setting [7]), 3%; in experiment [4] (setting [8]), 88% (active); in experiment [4] (at 50.0 µM), -11.8%. Moreover, the growth inhibition is 14% in experiment [5] (setting [7]); 97% (active) in experiment [5] (setting [8]); 13.8% in experiment [5] (at 50.0 µM); 37% in experiment [6] (setting [7]); 98% (active) in experiment [6] (setting [8]); 75.3% (active) in experiment [6] (at 50.0 µM).

Take `CCCCCCCCCCCc1nnc(N)o1`: the growth inhibition was 28% in experiment [1] (setting [7]); 91% (active) in experiment [1] (setting [8]); 96.7% (active) in experiment [1] (at 50.0 µM); 11% in experiment [2] (setting [7]); 92% (active) in experiment [2] (setting [8]); 96.2% (active) in experiment [2] (at 50.0 µM). In addition, the growth inhibition was 1% in experiment [3] (setting [7]); 89% (active) in experiment [3] (setting [8]); 95.2% (active) in experiment [3] (at 50.0 µM); 35% in experiment [4] (setting [7]); 92% (active) in experiment [4] (setting [8]); 93.3% (active) in experiment [4] (at 50.0 µM). The growth inhibition is -10% in experiment [5] (setting [7]); 99% (active) in experiment [5] (setting [8]); 95.1% (active) in experiment [5] (at 50.0 µM); 7% in experiment [6] (setting [7]); 94% (active) in experiment [6] (setting [8]); 96.8% (active) in experiment [6] (at 50.0 µM).

With `O=[N+]([O-])CCc1ccco1`, the growth inhibition in experiment [1] (setting [7]) is 3%; in experiment [1] (setting [8]) it was 0%; in experiment [1] (at 50.0 µM) it was 74.8% (active); in experiment [2] (setting [7]) it was 1%; in experiment [2] (setting [8]), -1%; in experiment [2] (at 50.0 µM), 73.2% (active). Besides, the growth inhibition is 2% in experiment [3] (setting [7]); 2% in experiment [3] (setting [8]); 47.4% in experiment [3] (at 50.0 µM); 3% in experiment [4] (setting [7]); 0% in experiment [4] (setting [8]); 56.2% in experiment [4] (at 50.0 µM). In addition, the growth inhibition in experiment [5] (setting [7]) is 4%; in experiment [5] (setting [8]), -4%; in experiment [5] (at 50.0 µM) it was 95.2% (active); in experiment [6] (setting [7]), 0%; in experiment [6] (setting [8]) it was -1%; in experiment [6] (at 50.0 µM), 44.1%.

With `O=c1c(-c2ccccc2)coc2cc(O)ccc12`, the growth inhibition in experiment [1] (setting [7]) is -14%; in experiment [1] (setting [8]), 8%; in experiment [1] (at 50.0 µM), 60.6%; in experiment [2] (setting [7]), 5%; in experiment [2] (setting [8]), 23%; in experiment [2] (at 50.0 µM), 36.9%. The growth inhibition in experiment [3] (setting [7]) is -6%; in experiment [3] (setting [8]), 16%; in experiment [3] (at 50.0 µM) it was 63.3%; in experiment [4] (setting [7]) it was -12%; in experiment [4] (setting [8]) it was -12%; in experiment [4] (at 50.0 µM), 18.1%. The growth inhibition is -25% in experiment [5] (setting [7]); 34% in experiment [5] (setting [8]); 75.8% (active) in experiment [5] (at 50.0 µM); -3% in experiment [6] (setting [7]); 12% in experiment [6] (setting [8]); 4.9% in experiment [6] (at 50.0 µM).

In the case of `O=C(CC1C(=O)c2ccccc2C1=C1C(=O)c2ccccc2C1=O)c1ccccc1` (stereo not given), the growth inhibition in experiment [1] (setting [7]) is -8%; in experiment [1] (setting [8]), 71% (active); in experiment [1] (at 50.0 µM), 81.8% (active); in experiment [2] (setting [7]), 22%; in experiment [2] (setting [8]), 92% (active); in experiment [2] (at 50.0 µM), 89.8% (active). Further, the growth inhibition was 9% in experiment [3] (setting [7]); 84% (active) in experiment [3] (setting [8]); 89.3% (active) in experiment [3] (at 50.0 µM); 19% in experiment [4] (setting [7]); 69% in experiment [4] (setting [8]); 68% in experiment [4] (at 50.0 µM). Also, the growth inhibition in experiment [5] (setting [7]) is 11%; in experiment [5] (setting [8]), 94% (active); in experiment [5] (at 50.0 µM), 79.2% (active); in experiment [6] (setting [7]), -3%; in experiment [6] (setting [8]) it was 95% (active); in experiment [6] (at 50.0 µM) it was 74% (active).

Turning to `CCCCCCCCCCCC[S+](C)C`, the growth inhibition was 31% in experiment [1] (setting [7]); 52% in experiment [1] (setting [8]); 44.9% in experiment [1] (at 50.0 µM); 23% in experiment [2] (setting [7]); 80% (active) in experiment [2] (setting [8]); 78.3% (active) in experiment [2] (at 50.0 µM). Further, the growth inhibition in experiment [3] (setting [7]) was 36%; in experiment [3] (setting [8]), 83% (active); in experiment [3] (at 50.0 µM) it was 89.5% (active); in experiment [4] (setting [7]) it was 17%; in experiment [4] (setting [8]), 26%; in experiment [4] (at 50.0 µM), 41%. Further, the growth inhibition in experiment [5] (setting [7]) was 41%; in experiment [5] (setting [8]), 74% (active); in experiment [5] (at 50.0 µM) it was 90.2% (active); in experiment [6] (setting [7]) it was 30%; in experiment [6] (setting [8]), 76% (active); in experiment [6] (at 50.0 µM), 6.8%.

`COc1ccccc1NC(=O)C1=CNC(C)=C(C(=O)Nc2ccccc2OC)C1/C=C/c1ccccc1` (stereo not given): the growth inhibition was 1% in experiment [1] (setting [7]); 18% in experiment [1] (setting [8]); 43.5% in experiment [1] (at 50.0 µM); -4% in experiment [2] (setting [7]); 1% in experiment [2] (setting [8]); -0.75% in experiment [2] (at 50.0 µM). Moreover, the growth inhibition in experiment [3] (setting [7]) was 1%; in experiment [3] (setting [8]), 17%; in experiment [3] (at 50.0 µM), -1.95%; in experiment [4] (setting [7]), -1%; in experiment [4] (setting [8]), -8%; in experiment [4] (at 50.0 µM) it was -6.3%. For the same compound, the growth inhibition in experiment [5] (setting [7]) was -2%; in experiment [5] (setting [8]) it was -8%; in experiment [5] (at 50.0 µM) it was -1.9%; in experiment [6] (setting [7]), -1%; in experiment [6] (setting [8]), 7%; in experiment [6] (at 50.0 µM), 15.3%.

On to `S=c1[nH]nc(Nc2ccccc2Cl)s1`, for which the growth inhibition in experiment [1] (setting [7]) is 17%; in experiment [1] (setting [8]), 3%; in experiment [1] (at 50.0 µM), 57.5%; in experiment [2] (setting [7]), -21%; in experiment [2] (setting [8]) it was -8%; in experiment [2] (at 50.0 µM), 32.4%. Moreover, the growth inhibition in experiment [3] (setting [7]) is -4%; in experiment [3] (setting [8]), 15%; in experiment [3] (at 50.0 µM), 79.8% (active); in experiment [4] (setting [7]), 23%; in experiment [4] (setting [8]) it was 22%; in experiment [4] (at 50.0 µM), 43.2%. For the same compound, the growth inhibition in experiment [5] (setting [7]) is 1%; in experiment [5] (setting [8]), 19%; in experiment [5] (at 50.0 µM) it was 57%; in experiment [6] (setting [7]), -7%; in experiment [6] (setting [8]) it was -8%; in experiment [6] (at 50.0 µM), 47.9%.
